Results filed as inconclusive are left out. Unless noted, calls follow the shape of the dose curve; as a rule, active = well fitted curve in either direction with a large enough effect (not every such curve was filed as active); inconclusive = small, poorly fitted or top-dose-only effect, or another doubt; inactive = flat fitted curve, though single readings scatter.
Legend:
[1] = AP1 Signaling Pathway (AID 357); conditions: ME-180 AP-1-bla reporter, EGF-induced, beta-lactamase ratio, 5 h; at 17.2 µM (top of the series) unless noted;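 also: ME-180 reporter cells stimulated with EGF at its EC50 level; % is scaled to controls: 0 for no effect and ±100 for the full control effect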
Outline: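 AP-1-bla ME-180 cells, Opti-MEM + 0.5% dialyzed FBS, plated overnight 37 °C. Cpd titration + EC50 EGF, 5 h 37 °C. CCF4 2.5 h RT; ex 405, em 460/530 ratio → %activity, AC50.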

[2] = NFAT Signaling Pathway (AID 444); conditions: Jurkat NFAT-bla M1, carbachol, beta-lactamase ratio, 5 h; at 17.2 µM (top of the series) unless noted;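 also: carbachol stimulus at about its EC50 of 1 µM final; % is scaled to controls: 0 for no effect and ±100 for the full control effect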
Outline: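 Read-out: CCF4 FRET ratio (460 nm/530 nm) after 1 h RT dye loading, used for %activity and AC50 from titration series. Cells: Jurkat NFAT-β-lactamase/M1 line, treated with compound plus 1 uM carbachol for 5 h, 37 °C.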

[3] = Stat Signaling Pathway (AID 446); conditions: ME-180 (cervical carcinoma) SIE beta-lactamase reporter, IL-6 stimulated, 5 h; at 17.2 µM (top of the series) unless noted;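 also: ME-180 cervical cancer cells given 40 pM IL-6 alongside compound; SIE-controlled beta-lactamase reporter measured as 460/530 nm FRET emission ratio; % is scaled to controls: 0 for no effect and ±100 for the full control effect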
Outline: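 Compound effects on IL-6-induced STAT reporter activity were measured in ME-180 cells. After overnight culture, cells were co-treated with 40 pM IL-6 for 5 hrs before beta-lactamase substrate loading at room temperature.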

[4] = biological target: Glucocorticoid receptor (Homo sapiens) (UniProt P04150); assay: GR-GFP Redistribution (AID 450;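 active = compounds whose dose series gives a full or clear partial fitted curve of increased nuclear translocation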; also: potency is read from the fitted curve at half-maximal effect)
Chain of Glucocorticoid receptor (Homo sapiens) (P04150 whole entry, looked up): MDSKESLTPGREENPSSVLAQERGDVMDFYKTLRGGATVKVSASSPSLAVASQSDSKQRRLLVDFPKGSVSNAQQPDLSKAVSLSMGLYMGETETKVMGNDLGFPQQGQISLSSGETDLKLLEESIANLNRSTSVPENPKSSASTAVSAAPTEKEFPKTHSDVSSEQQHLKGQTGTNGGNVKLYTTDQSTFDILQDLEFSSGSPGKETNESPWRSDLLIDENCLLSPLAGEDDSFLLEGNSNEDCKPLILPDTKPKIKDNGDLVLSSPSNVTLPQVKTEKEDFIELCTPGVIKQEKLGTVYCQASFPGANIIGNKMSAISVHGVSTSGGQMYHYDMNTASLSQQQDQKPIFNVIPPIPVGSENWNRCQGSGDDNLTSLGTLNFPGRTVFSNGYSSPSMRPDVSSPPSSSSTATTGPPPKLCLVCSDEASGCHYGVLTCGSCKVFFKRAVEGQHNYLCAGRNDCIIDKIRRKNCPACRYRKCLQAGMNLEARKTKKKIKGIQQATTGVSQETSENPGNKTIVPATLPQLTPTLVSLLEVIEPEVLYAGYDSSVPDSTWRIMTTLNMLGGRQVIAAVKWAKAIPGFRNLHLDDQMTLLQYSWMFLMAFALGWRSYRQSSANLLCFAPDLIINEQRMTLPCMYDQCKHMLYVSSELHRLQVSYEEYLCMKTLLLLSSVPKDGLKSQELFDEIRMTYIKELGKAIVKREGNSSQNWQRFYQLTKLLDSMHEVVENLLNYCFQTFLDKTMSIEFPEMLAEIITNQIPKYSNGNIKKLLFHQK

CN1CCC2(CC1)C1CN(C)CC=C1C(C#N)=C(N)C2(C#N)C#N (stereo not given)
inactive: activity change, negative = inhibition [1] 6.27% | activity change, negative = inhibition [2] 13.7% | activity, negative = inhibition [3] 12.8% | Potency [4] > 20.6 µM

Cc1cc(=O)oc2cc(OCC(=O)NCc3cccnc3)ccc12
inactive: activity change, negative = inhibition [1] 0.0607% | activity change, negative = inhibition [2] -8.13% | activity, negative = inhibition [3] -2.73% | Potency [4] > 20.6 µM

Cn1c(=O)c2c(nc(NCc3ccc4c(c3)OCO4)n2Cc2ccc(F)cc2)n(C)c1=O
inactive: activity change, negative = inhibition [1] -26% | activity change, negative = inhibition [2] -10.4% | activity, negative = inhibition [3] -22% | Potency [4] > 20.6 µM

COc1ccc(-n2ncc3c(Nc4cccc(C)c4)ncnc32)cc1
inactive: activity change, negative = inhibition [1] 1.56% | activity change, negative = inhibition [2] -11.9% | activity, negative = inhibition [3] -27.7% | Potency [4] > 20.6 µM

O=C(c1ccc(N2C(=O)C3CC=C(Cl)CC3C2=O)cc1)N1CCCCC1 (stereo not given)
inactive: activity change, negative = inhibition [1] -18.4% | activity change, negative = inhibition [2] 13% | activity, negative = inhibition [3] -8.18% | Potency [4] > 20.6 µM

O=C(C(c1ccccc1)N1CCOCC1)N1CCOCC1 (stereo not given)
inactive: activity change, negative = inhibition [1] 27.9% | activity change, negative = inhibition [2] 7.74% | activity, negative = inhibition [3] 13.8% | Potency [4] > 20.6 µM

Cn1c(OCc2cccnc2)nc2c1c(=O)n(Cc1ccccc1)c(=O)n2C
inactive: activity change, negative = inhibition [1] -12.1% | activity change, negative = inhibition [2] -1.28% | activity, negative = inhibition [3] 4.58% | Potency [4] > 20.6 µM

NC(=O)/C(=N\O)c1ccccc1
inactive: activity change, negative = inhibition [1] -4.98% | activity change, negative = inhibition [2] 15.2% | activity, negative = inhibition [3] -0.233% | Potency [4] > 20.6 µM

CCOC(=O)c1c(C)n(C)c2ccc(OC)c(NC(=O)CCN3CCSCC3)c12
inactive: activity change, negative = inhibition [1] 2.45% | activity change, negative = inhibition [2] 4.14% | activity, negative = inhibition [3] 7.06% | Potency [4] > 20.6 µM

COc1ccc(Nc2nc(Nc3ccc(OC)cc3)nc(-n3[nH]c(=O)c(C)c3C)n2)cc1
inactive: activity change, negative = inhibition [1] 22.4% | activity change, negative = inhibition [2] -1.75% | activity, negative = inhibition [3] 8.62% | Potency [4] > 20.6 µM

COC(=O)C(NC(C)=O)(Nc1ccccc1)C(=O)OC
inactive: activity change, negative = inhibition [1] 2.11% | activity change, negative = inhibition [2] -1.66% | activity, negative = inhibition [3] 13.2% | Potency [4] > 20.6 µM

CCCCCOc1ccc(C(=O)NCC(=O)NCC(=O)OCC)cc1
inactive: activity change, negative = inhibition [1] -2.64% | activity change, negative = inhibition [2] -2.75% | activity, negative = inhibition [3] -0.468% | Potency [4] > 20.6 µM

Cc1occc1C(=O)OCC(=O)Nc1ccc(F)cc1
inactive: activity change, negative = inhibition [1] 17.4% | activity change, negative = inhibition [2] 1.22% | activity, negative = inhibition [3] -3.3% | Potency [4] > 20.6 µM

O=C(Nc1ccccc1C(=O)NCCCn1ccnc1)c1ccccc1
inactive: activity change, negative = inhibition [1] 1.7% | activity change, negative = inhibition [2] 5.76% | activity, negative = inhibition [3] 3.12% | Potency [4] > 20.6 µM

O=c1[nH]c2cnccc2n1-c1ccccc1
inactive: activity change, negative = inhibition [1] -12.9% | activity change, negative = inhibition [2] -4.82% | activity, negative = inhibition [3] 1.57% | Potency [4] > 20.6 µM

CCCC(=O)N1CCN(c2nc(CC(C)C)c3c(c2C#N)CCC3)CC1
inactive: activity change, negative = inhibition [1] -11.7% | activity change, negative = inhibition [2] -18.4% | activity, negative = inhibition [3] -1.27% | Potency [4] > 20.6 µM

O=C(c1ccco1)N1CCN(c2ncnc3c2[nH]c2ccccc23)CC1
inactive: activity change, negative = inhibition [1] -12% | activity change, negative = inhibition [2] 11% | activity, negative = inhibition [3] -16.9% | Potency [4] > 20.6 µM

CCCCCC1CC(CC#CCN2CCOCC2)C(=O)O1 (stereo not given)
inactive: activity change, negative = inhibition [1] 9.22% | activity change, negative = inhibition [2] -1.87% | activity, negative = inhibition [3] -2.28% | Potency [4] > 20.6 µM

CCCCNC(=O)N1CCOCCOCCN(C(=O)NCCCC)CCOCC1
inactive: activity change, negative = inhibition [1] -5.59% | activity change, negative = inhibition [2] 4.17% | activity, negative = inhibition [3] 5.68% | Potency [4] > 20.6 µM

Clc1ccc(-c2nn3c(-c4cccc(Cl)c4)nnc3s2)cc1
inactive: activity change, negative = inhibition [1] 10.2% | activity change, negative = inhibition [2] -4.86% | activity, negative = inhibition [3] 3.59% | Potency [4] > 20.6 µM

CC(C)c1ccc(O)c(N)c1
inactive: activity change, negative = inhibition [1] -2.33% | activity change, negative = inhibition [2] 12.3% | activity, negative = inhibition [3] 2.34% | Potency [4] > 20.6 µM

Cc1ccccc1N1C(=O)C2ON(c3ccccc3)C(c3ccncc3)C2C1=O (stereo not given)
inactive: activity change, negative = inhibition [1] 5.78% | activity change, negative = inhibition [2] 18.5% | activity, negative = inhibition [3] 1.29% | Potency [4] > 20.6 µM

O/N=C(\c1ccc2c(c1)OCCO2)C1CCCCC1
inactive: activity change, negative = inhibition [1] -6.69% | activity change, negative = inhibition [2] -7.17% | activity, negative = inhibition [3] -14% | Potency [4] > 20.6 µM

COc1ccc2c(c1)n([O-])c1c([n+]2=O)CCC1
inactive: activity change, negative = inhibition [1] 13.4% | activity change, negative = inhibition [2] -5.03% | activity, negative = inhibition [3] 7.82% | Potency [4] > 20.6 µM

Cc1cc(CCC(=O)O)c(C)cc1CCC(=O)O
inactive: activity change, negative = inhibition [1] 14.2% | activity change, negative = inhibition [2] 2.85% | activity, negative = inhibition [3] 7.37% | Potency [4] > 20.6 µM

From PubChem BioAssay (NCATS)
